Shown are actives, neighbours in structure and some others; about 7.3% of the full set was active somewhere.
FLuc modulator = qHTS profiling assay for firefly luciferase inhibitor/activator using purifed enzyme and Km concentrations of substrates (counterscreen for miR-21 project); Luciferin 4-monooxygenase (Photinus pyralis), P08659; purified FLuc, Km substrates, luminescence inhibition; Potency, µM (titrated, usually from 57.5 µM), most hits filed as inhibitors; 360,000 compounds, 6.9% hits; AID 588342, 2011; note: nearly all actives have a fitted effect of over 55% in size
Target sequence (P08659 whole entry, looked up): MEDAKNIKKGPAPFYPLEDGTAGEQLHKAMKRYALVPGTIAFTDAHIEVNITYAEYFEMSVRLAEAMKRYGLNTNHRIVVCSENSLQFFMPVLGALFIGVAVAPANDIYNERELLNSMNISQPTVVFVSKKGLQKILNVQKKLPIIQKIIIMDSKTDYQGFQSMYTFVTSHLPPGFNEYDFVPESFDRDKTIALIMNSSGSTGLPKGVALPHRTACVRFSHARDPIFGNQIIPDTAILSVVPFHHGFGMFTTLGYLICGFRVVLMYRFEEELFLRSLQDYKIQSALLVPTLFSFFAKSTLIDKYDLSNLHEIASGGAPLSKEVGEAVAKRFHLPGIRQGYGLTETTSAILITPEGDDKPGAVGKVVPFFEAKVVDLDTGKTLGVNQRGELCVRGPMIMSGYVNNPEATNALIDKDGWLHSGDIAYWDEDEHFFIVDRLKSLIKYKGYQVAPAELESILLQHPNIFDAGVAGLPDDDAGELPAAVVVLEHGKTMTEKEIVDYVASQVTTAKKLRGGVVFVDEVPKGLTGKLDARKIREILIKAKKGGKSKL
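Biochemical qHTS of compounds, final roughly 60 µM downward over six points, against 10 nM purified firefly luciferase using Km concentrations of substrates (10 uM D-luciferin, 10 uM ATP) in Tris acetate pH 7.5 buffer; luminescence output.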
Rab9 prom act = qHTS Assay for Rab9 Promoter Activators | Huh7 Rab9 promoter-luciferase reporter, luminescence, 24 h | 320,000 compounds, 2.8% hits | Potency, µM (doses to about 9.22 µM), most hits filed as activators; note: nearly all actives have a fitted effect of over 60% in size
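Luciferase signal after 10 min detection reagent at ambient indicates Rab9 promoter upregulation; stably transfected Huh7 cells were treated 24 h with compound in DMSO at 37 °C, 5% CO2.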
NPC1 prom act = qHTS Assay for NPC1 Promoter Activators | Potency, µM (titrated, usually from 9.22 µM), usual class: activators | 320,000 compounds, 2.4% hits | Huh7 NPC1 promoter luciferase reporter, 24 h; note: nearly all actives have a fitted effect of over 60% in size
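Huh7 reporter cells (NPC1 promoter driving luciferase) are dosed with compound for 24 h at 37 °C, 5% CO2; luciferase detection reagent is then added and luminescence measured after 10 min at ambient temperature.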
uPA surface inh = qHTS for Inhibitors of Cell Surface uPA Generation; cell surface uPA generation assay, qHTS; Potency, µM (titrated, usually from 38.3 µM), usual class: inhibitors; 330,000 compounds, 0.31% hits; AID 540303, 2011; active = well fitted inhibition curve with a large enough effect; inconclusive = small, poorly fitted or top-dose-only effect; inactive = no such curve, though single readings can be large or run the other way; tested in mouse RAW 264.7 cells; note: nearly all actives have a fitted effect of over 55% in size
SMN2 splice enh = qHTS Assay for Enhancers of SMN2 Splice Variant Expression | Potency, µM (highest dose often 46.1 µM), usual class: activators | HEK293 SMN2-luciferase splicing reporter, luminescence, 30-36 h | 210,000 compounds, 2.8% hits | AID 1458, 2008; note: nearly all actives have a fitted effect of over 55% in size
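HEK293 cells carry an SMN2 minigene-luciferase reporter in which exon 7 inclusion puts luciferase in frame. Cells were seeded at 2000 cells/well, attached for 10-12 hours, then exposed to compounds for 30-36 hours at 37C before ONE-Glo luminescence.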
ELG1 genotoxic = qHTS screen for small molecules that induce genotoxicity in human embryonic kidney (HEK293T) cells expressing luciferase-tagged ELG1 | HEK293T ELG1-luciferase reporter, luminescence, 16 h | Potency, µM (highest dose often 46 µM), most hits filed as activators | 330,000 compounds, 1.3% hits | AID 504466, 2011; note: nearly all actives have a fitted effect of over 60% in size
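Luminescence read-out: rising ELG1-luciferase signal, reflecting elevated ELG1 protein under genetic stress, flags genotoxic compounds. Cells were treated for 16 hr at 37 °C before ONE-Glo detection.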
Hits are given with their value; - = inactive; ? = inconclusive; . = no result given; [ ] = dose if it differs, or a comment. Unless noted, calls come from the whole dose curve; as a rule, active = well fitted curve in the direction sought with a large enough effect; inconclusive = small, poorly fitted or top-dose-only effect, or another doubt; inactive = no such curve, though single readings can be large; an effect the other way counts as inactive or inconclusive.

SMILES	FLuc modulator	Rab9 prom act	NPC1 prom act	uPA surface inh	SMN2 splice enh	ELG1 genotoxic
CC(=O)/C=C(\C)N=Nc1c(O)[nH]c2ccccc12	13µM	-	-	-	.	-
Cc1cccc(C)c1N=Cc1c(O)n(-c2nccs2)c(=O)c2ccccc12	-	-	-	-	-	-
COc1ccccc1CNC(=O)CN1C(=O)CSc2ccc(S(=O)(=O)N3CCCCC3)cc21	-	.	.	.	.	.
COc1ccc(CCNC(=O)C(=O)NCC(c2ccco2)S(=O)(=O)c2cccs2)cc1 (stereo not given)	-	.	.	.	.	.
COc1ccc(-c2nc3ccc(NS(C)(=O)=O)cc3o2)cc1	2.69µM	.	.	.	.	.
CCn1c2ccccc2c2nc3cc(C(=O)O)ccc3nc21	19µM	-	-	-	-	?
COc1cc(NC(=O)CSc2nc(-c3ccc(C(C)C)cc3)no2)cc(OC)c1	2.69µM	.	.	.	.	.
O=C(NCC(=O)N(c1ccccc1)C(C(=O)NC1CCCCC1)c1cccnc1)c1ccco1 (stereo not given)	-	-	-	-	.	-
CCCNC(=O)c1ccc(COc2ccc(C(C)(C)C)cc2)o1	?	-	-	-	.	-
CN(C)c1ccc(/C=N/Nc2cccc(C(=O)O)c2)cc1	0.076µM	10µM	?	-	.	?
CNC(=O)c1cc2c(s1)-c1ccccc1CC2	19µM	?	?	-	7.9µM	?
CC(C)CCNC(=O)COc1ccc2c(c1)C(=O)CC(C)(C)O2	-	-	-	-	-	?
O=c1oc(-c2ccc([N+](=O)[O-])cc2)nc2ccccc12	-	-	-	-	-	-
COC(=O)c1ccc(COc2ccc(/C=N/O)cc2)o1	-	-	-	-	.	-
CCOC(=O)C(=O)C1(C(=O)OCC)Oc2cc(OC)cc(OC)c2C(=O)C1c1ccccc1 (stereo not given)	.	.	.	.	-	.
Cc1cccc(N=C2NC(=O)/C(=C/c3cccn3C)S2)c1	12µM	-	-	?	.	-
Fc1cccc(-c2cc3nc4c(c(NCc5ccco5)n3n2)CCCC4)c1	7.57µM	?	?	-	11.2µM	-
Cc1n[nH]c(C)c1S(=O)(=O)Nc1ccc2c(c1)OCCO2	?	-	-	-	-	?
Cc1cnc(NC(=O)COc2ccccc2)s1	11µM	2.2µM	2µM	-	11µM	?
O=C(c1c(F)cccc1F)N1CCCC(c2nc(-c3cccs3)no2)C1 (stereo not given)	?	?	?	-	.	?
Cc1cccc(N2CCN(Cc3nnc(-c4cccc(Br)c4)o3)CC2)c1C	-	.	.	.	-	.
COc1ccccc1N1CCN(CC(O)COc2ccc(C)cc2C(C)(C)C)CC1 (stereo not given)	-	.	.	.	-	.
COc1cc(Nc2nc3c(S(=O)(=O)c4ccccc4)nnn3c3ccc(Cl)cc23)cc(OC)c1	-	.	.	.	-	.
O=C(Nc1ccc(F)cc1)Nc1csc2c1CCCC2	?	.	.	.	-	.
CCOC(=O)c1sc(NC(=O)c2nc(SC)ncc2Cl)c(C(=O)OCC)c1C	-	.	.	.	-	.
SMILES	FLuc modulator	Rab9 prom act	NPC1 prom act	uPA surface inh	SMN2 splice enh	ELG1 genotoxic
CCC1(c2ccccc2)NC(=O)N(CC(=O)NCC2COc3ccccc3O2)C1=O (stereo not given)	-	-	-	-	.	-
COc1ccc2c(c1)CCc1cnoc1-2	.	.	.	-	.	.
Cc1nn(C)c(C(=O)N2CCc3ccccc32)c1Br	-	-	-	-	-	-
Cc1ccc(N(C(=O)Cn2nnc(-c3ccc(C)o3)n2)C(C(=O)NC2CCCC2)c2ccco2)cc1 (stereo not given)	-	-	-	.	28.2µM	-
CCc1nnc(NS(=O)(=O)c2ccc(N/C=C/C(=O)c3ccc(OC)cc3)cc2)s1	21.3µM	-	-	-	.	?
COc1ccc(Cl)cc1C(=O)NCc1nc(-c2cccc(C)c2)no1	-	.	.	.	-	.
Cc1cccc(NC(=O)c2ccccc2O)c1C	13µM	?	?	-	-	-
Cc1ccc(NC(=O)C2CCCN(c3nnc(-n4c(C)ccc4C)s3)C2)cc1Cl (stereo not given)	-	.	.	.	-	.
CC1CCCN(c2ccc3nc4ccccc4c(=O)n3n2)C1 (stereo not given)	1.1µM	?	?	?	1.3µM	-
O=C(COc1ccc(Cl)cc1Cl)NC(=S)N1CCCc2ccccc21	27µM	-	-	-	-	-
COC(=O)c1[nH]c2c(c1C)C(=O)CC(c1cccc(OC)c1)C2 (stereo not given)	-	-	-	-	.	-
Cc1cccc(NC(=O)CN2c3ccccc3S(=O)(=O)c3ccccc32)c1C	-	.	.	.	.	.
O=C(Nc1ccc2c(c1)OCCO2)c1cccc2nc3ccccc3nc12	?	-	-	-	-	-
O=C(NC(=S)Nc1ccc(CN2CCOCC2)cc1)c1ccc2c(c1)OCCO2	16.9µM	-	?	-	.	-
O=C(NCCO)C(=O)NCC1OCCCN1S(=O)(=O)c1ccc2c(c1)OCCO2 (stereo not given)	-	-	-	-	.	-
Cc1ccccc1OCc1nc(-c2ccc(Br)o2)no1	17µM	-	-	-	-	?
COc1ccc(-c2noc(-c3ccco3)n2)cc1OC	7.6µM	.	.	-	13µM	.
COc1ccc(NC(=O)CSCC(=O)NC2(C)CCS(=O)(=O)C2)cc1 (stereo not given)	-	-	-	-	.	-
Cc1ccc(Nc2nc(NCCO)c3ccccc3n2)cc1C	7.6µM	-	-	-	.	-
O=C(NCc1ccccc1)NC(=O)c1ccccc1	-	-	-	-	-	-
Cc1ccc2c(Sc3ccccc3)c(C(=O)NCc3ccccc3F)[nH]c2c1	-	.	.	.	.	.
CN(C)c1ncccc1-c1nc2ccccc2s1	-	-	-	-	-	-
Cc1ccc(OCC(=O)N/N=C\c2cccn2C)c([N+](=O)[O-])c1	11µM	-	-	-	.	-
Cc1nn(-c2ccccc2)c(Cl)c1/C=N/NC(=O)c1ccccc1NS(=O)(=O)c1cccs1	12µM	-	-	-	-	-
Cn1c(C(=O)NCCN2CCOCC2)cc2sccc21	-	-	-	.	-	-
SMILES	FLuc modulator	Rab9 prom act	NPC1 prom act	uPA surface inh	SMN2 splice enh	ELG1 genotoxic
O=C(COC(=O)CCCSc1nc2ccccc2[nH]1)Nc1ccc(Cl)cc1	19µM	-	-	-	-	-
O=C(NCCc1ccccc1)c1ccc(NC(=O)C2CCCCC2)cc1	.	.	.	-	.	.
Cc1ccc(S(=O)(=O)c2cc3cc(C(=O)Nc4ccc(C)cc4C)ccc3oc2=O)cc1	-	.	.	.	-	.
O=C(Nc1cccc(F)c1)c1c(F)c(F)c(F)c(F)c1F	-	-	-	-	-	-
O=C(CNC(=O)c1cccs1)c1ccc(Cl)cc1	6µM	0.5µM	1.1µM	-	.	?
CCN(CC)c1ccc(C(=O)OCC(=O)Nc2ccc3[nH]c(=O)[nH]c3c2)cc1	19µM	-	-	-	-	-
O=C(Nc1ccc2c(c1)OCO2)c1ccc(Cl)s1	4.3µM	2µM	2.2µM	.	7.1µM	2.6µM
Cc1ccc(C)c(NC(=O)c2ccccc2O)c1	17µM	?	-	-	-	-
